According to PubChem BioAssay (Tox21):
Calls of active or inactive are those of the source. Unless noted, calls come from the whole dose curve; as a rule, active = well fitted curve in the direction sought with a large enough effect in the repeat runs; inconclusive = weak or mixed curves; inactive = no such curve, though single readings can be large; an effect the other way counts as inactive or inconclusive.

What was measured:
[1] = qHTS assay to identify small molecule antagonists of the thyroid receptor (TR) signaling pathway - cell viability counter screen (AID 743064); note: nearly all actives have a fitted effect of over 50% in size; note: potency is the fitted concentration of half-maximal effect
In short: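 Same-well viability check: GH3.TRE-Luc cells stimulated with 1 nM T3 alongside test compound for 23.5 h, followed by CellTiter-Fluor fluorescence.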

[2] = qHTS assay to identify small molecule antagonists of the thyroid receptor (TR) signaling pathway (AID 743065); note: nearly all actives have a fitted effect of over 55% in size; note: potency is the fitted concentration of half-maximal effect
In short: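 GH3.TRE-Luc rat pituitary cells (two TREs driving luciferase) were dosed with compound, then stimulated with 1 nM T3 (final) for 23.5 h at 37 C. ONE-Glo luminescence was the read-out, with CellTiter-Fluor fluorescence as the cytotoxicity counter-screen.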

[3] = qHTS assay to identify small molecule antagonists of the estrogen receptor alpha (ER-alpha) signaling pathway - cell viability counter screen (AID 743074; calls by dose curve;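 note: HEK293 cells carrying ER-alpha-UAS-bla reporter stimulated with 17beta-estradiol; nearly all actives have a fitted effect of over 45% in size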; note: potency is the fitted concentration of half-maximal effect)
[4] = molecular target: Estrogen receptor (Homo sapiens) (UniProt P03372); experiment: qHTS assay to identify small molecule agonists of the estrogen receptor alpha (ER-alpha) signaling pathway (AID 743075; calls by dose curve;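 note: HEK293 GripTite cells with ER-alpha and UAS-driven beta-lactamase reporter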; note: potency is the fitted concentration of half-maximal effect)
Sequence of Estrogen receptor (Homo sapiens) (P03372 whole entry, looked up): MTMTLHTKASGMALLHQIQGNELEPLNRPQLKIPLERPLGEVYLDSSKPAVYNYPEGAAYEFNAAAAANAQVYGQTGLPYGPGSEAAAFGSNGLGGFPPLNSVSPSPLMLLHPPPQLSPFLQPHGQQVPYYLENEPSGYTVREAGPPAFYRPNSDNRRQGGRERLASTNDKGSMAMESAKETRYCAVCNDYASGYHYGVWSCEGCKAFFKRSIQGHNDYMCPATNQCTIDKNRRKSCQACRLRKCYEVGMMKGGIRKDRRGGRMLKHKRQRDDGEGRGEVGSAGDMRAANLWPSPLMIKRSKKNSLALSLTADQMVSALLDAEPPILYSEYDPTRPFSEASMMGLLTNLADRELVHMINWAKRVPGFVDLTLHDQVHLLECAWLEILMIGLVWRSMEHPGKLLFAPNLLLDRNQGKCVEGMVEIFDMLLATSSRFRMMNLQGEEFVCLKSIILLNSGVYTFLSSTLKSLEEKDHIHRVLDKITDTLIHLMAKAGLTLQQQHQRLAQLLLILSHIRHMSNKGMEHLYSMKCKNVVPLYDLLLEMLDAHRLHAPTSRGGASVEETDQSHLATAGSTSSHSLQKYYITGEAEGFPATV

[5] = molecular target: Estrogen receptor (Homo sapiens) (UniProt P03372); experiment: qHTS assay to identify small molecule agonists of the estrogen receptor alpha (ER-alpha) signaling pathway using the BG1 cell line (AID 743079); settings: BG1Luc4E2 cells, ERE-luciferase agonist, 22 h; activation: at 70.3 µM (top of the series); note: nearly all actives have a fitted effect of over 20% in size; note: potency is the fitted concentration of half-maximal effect
[6] = qHTS assay to identify small molecule antagonists of the estrogen receptor alpha (ER-alpha) signaling pathway using the BG1 cell line (AID 743080; calls by dose curve;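 note: BG1 cells stimulated with 17beta-estradiol alongside compound; nearly all actives have a fitted effect of over 25% in size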; note: potency is the fitted concentration of half-maximal effect)
In short: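 Luminescence from a 4×ERE-luciferase reporter in BG1-Luc-4E2 cells served as read-out. Cells, pre-cultured 5 days in stripped-serum phenol-red-free medium, were exposed to compound with 17beta-estradiol co-stimulation for 21.5 h at 37 C.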

[7] = qHTS assay to identify small molecule antagonists of the estrogen receptor alpha (ER-alpha) signaling pathway using the BG1 cell line - cell viability counter screen (AID 743081);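 note: compound given together with 17beta-estradiol as the ER stimulus; nearly all actives have a fitted effect of over 45% in size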
[8] = molecular target: Aryl hydrocarbon receptor (Homo sapiens) (UniProt P35869); experiment: qHTS assay to identify small molecule that activate the aryl hydrocarbon receptor (AhR) signaling pathway (AID 743085); note: nearly all actives have a fitted effect of over 15% in size; note: potency is the fitted concentration of half-maximal effect;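 for activation: HG2L7.5c1 human HepG2 liver cells with stably integrated DRE-driven firefly reporter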
Sequence of Aryl hydrocarbon receptor (Homo sapiens) (P35869 whole entry, looked up): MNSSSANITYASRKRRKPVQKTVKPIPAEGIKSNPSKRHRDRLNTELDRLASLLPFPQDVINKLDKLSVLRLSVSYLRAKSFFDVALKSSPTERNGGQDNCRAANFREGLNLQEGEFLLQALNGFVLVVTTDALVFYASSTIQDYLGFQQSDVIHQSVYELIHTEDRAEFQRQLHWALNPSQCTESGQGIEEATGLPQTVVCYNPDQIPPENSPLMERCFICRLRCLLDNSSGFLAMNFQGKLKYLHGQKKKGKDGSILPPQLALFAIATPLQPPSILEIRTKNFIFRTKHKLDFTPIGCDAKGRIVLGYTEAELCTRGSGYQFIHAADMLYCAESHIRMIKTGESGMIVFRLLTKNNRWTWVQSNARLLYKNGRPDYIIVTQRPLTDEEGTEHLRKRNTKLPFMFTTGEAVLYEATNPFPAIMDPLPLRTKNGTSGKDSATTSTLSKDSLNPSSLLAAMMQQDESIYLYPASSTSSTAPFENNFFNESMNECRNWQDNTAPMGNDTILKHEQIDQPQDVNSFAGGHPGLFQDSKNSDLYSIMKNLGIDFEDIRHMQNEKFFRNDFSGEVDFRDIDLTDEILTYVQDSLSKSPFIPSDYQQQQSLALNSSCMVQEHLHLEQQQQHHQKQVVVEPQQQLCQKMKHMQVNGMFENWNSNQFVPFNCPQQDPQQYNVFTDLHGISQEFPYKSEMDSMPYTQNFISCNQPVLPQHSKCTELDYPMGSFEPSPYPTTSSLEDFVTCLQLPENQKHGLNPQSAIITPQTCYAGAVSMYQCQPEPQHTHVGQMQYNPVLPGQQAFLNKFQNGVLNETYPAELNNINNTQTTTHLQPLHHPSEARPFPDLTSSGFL
In short: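 Reporter assay in engineered HepG2 line HG2L7.5c1, whose plasmid carries twenty dioxin responsive elements upstream of firefly luciferase. Treatment lasted 24 h at 37C; ONE-Glo luminescence gauged induction.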

[9] = molecular target: Peroxisome proliferator-activated receptor gamma (Homo sapiens) (UniProt P37231); experiment: qHTS assay to identify small molecule antagonists of the peroxisome proliferator-activated receptor gamma (PPARg) signaling pathway (AID 743191; calls by dose curve; note: nearly all actives have a fitted effect of over 30% in size; note: potency is the fitted concentration of half-maximal effect)
Sequence of Peroxisome proliferator-activated receptor gamma (Homo sapiens) (P37231 whole entry, looked up): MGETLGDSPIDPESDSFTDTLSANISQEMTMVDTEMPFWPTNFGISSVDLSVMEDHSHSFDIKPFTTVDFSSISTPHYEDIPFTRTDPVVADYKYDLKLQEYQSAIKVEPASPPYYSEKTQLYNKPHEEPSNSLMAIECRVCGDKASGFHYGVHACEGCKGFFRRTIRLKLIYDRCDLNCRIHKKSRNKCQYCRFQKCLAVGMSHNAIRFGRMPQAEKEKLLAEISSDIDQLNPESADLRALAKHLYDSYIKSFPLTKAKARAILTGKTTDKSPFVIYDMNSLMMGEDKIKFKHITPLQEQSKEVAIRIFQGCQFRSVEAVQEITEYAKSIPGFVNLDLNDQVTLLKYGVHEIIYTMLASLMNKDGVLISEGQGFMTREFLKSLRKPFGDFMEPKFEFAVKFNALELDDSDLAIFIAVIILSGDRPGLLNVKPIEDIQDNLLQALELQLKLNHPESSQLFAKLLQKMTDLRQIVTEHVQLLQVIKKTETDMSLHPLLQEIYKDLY
In short: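 GeneBLAzer PPARg UAS-bla HEK293H cells, 5 h post-plating, exposed to compounds 17 h at 37C. LiveBLAzer B/G FRET substrate added for 1 h at room temperature; beta-lactamase reporter read by fluorescence intensity.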

[10] = qHTS assay to identify small molecule antagonists of the peroxisome proliferator-activated receptor gamma (PPARg) signaling pathway - cell viability counter screen (AID 743194); settings: Potency: co-treated with 50 nM rosiglitazone unless noted; note: nearly all actives have a fitted effect of over 55% in size
In short: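 Cytotoxicity counter screen in PPARg-bla HEK293H cells, same wells as reporter assay. Compounds plus 50 nM rosiglitazone (final) for 17 h at 37 C, then viability read by CellTiter-Glo luminescence.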

[11] = qHTS assay for small molecule agonists of the antioxidant response element (ARE) signaling pathway (AID 743202; active = well fitted activation curve with a large enough effect in the signal ratio in the repeat runs, not every such curve was filed as active; inconclusive = weak or mixed curves, or effect the other way; inactive = no such curve, though single readings can be large or run the other way; the % refers to the signal ratio; note: potency is the fitted concentration of half-maximal effect)
In short: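 HepG2 ARE-bla reporter line, 2,000 cells/well; 5 h preincubation 37 C/5% CO2; compound (DMSO) 16 h 37 C; B/G FRET substrate 2 h RT; fluorescence intensity.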

[12] = qHTS assay for small molecule agonists of the antioxidant response element (ARE) signaling pathway - cell viability counter screen (AID 743203; calls by dose curve; note: nearly all actives have a fitted effect of over 55% in size; note: potency is the fitted concentration of half-maximal effect)
In short: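 ATP content via CellTiter-Glo luminescence served as the viability measure. Cells: ARE-bla HepG2, 2,000 per well. Exposure: 16 hrs, 37C/5% CO2.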

[13] = qHTS assay for small molecule activators of the heat shock response signaling pathway - cell viability counter screen (AID 743209); note: nearly all actives have a fitted effect of over 50% in size; note: potency is the fitted concentration of half-maximal effect
In short: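 Compounds dissolved in DMSO were added to overnight-plated HSE-bla HeLa cells and left 5 h at 37 C. Cell viability was quantified by luminescence using CellTiter-Glo.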

[14] = qHTS assay for small molecule activators of the heat shock response signaling pathway (AID 743210; active = well fitted activation curve with a large enough effect in the signal ratio in the repeat runs, with a control signal flat, not every such curve was filed as active; inconclusive = weak or mixed curves; the % refers to the signal ratio;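 note: HeLa cells with beta-lactamase reporter driven by heat shock elements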)
In short: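 Beta-lactamase reporter read-out: FRET substrate fluorescence after 2.5 h at RT, following 5 h compound treatment at 37 C of HeLa cells carrying HSE-driven bla reporter; quantitative HTS format.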

[15] = molecular target: Aromatase (Homo sapiens) (UniProt P11511); experiment: qHTS assay to identify aromatase inhibitors (AID 743083); note: nearly all actives have a fitted effect of over 55% in size; note: potency is the fitted concentration of half-maximal effect
Sequence of Aromatase (Homo sapiens) (P11511 whole entry, looked up): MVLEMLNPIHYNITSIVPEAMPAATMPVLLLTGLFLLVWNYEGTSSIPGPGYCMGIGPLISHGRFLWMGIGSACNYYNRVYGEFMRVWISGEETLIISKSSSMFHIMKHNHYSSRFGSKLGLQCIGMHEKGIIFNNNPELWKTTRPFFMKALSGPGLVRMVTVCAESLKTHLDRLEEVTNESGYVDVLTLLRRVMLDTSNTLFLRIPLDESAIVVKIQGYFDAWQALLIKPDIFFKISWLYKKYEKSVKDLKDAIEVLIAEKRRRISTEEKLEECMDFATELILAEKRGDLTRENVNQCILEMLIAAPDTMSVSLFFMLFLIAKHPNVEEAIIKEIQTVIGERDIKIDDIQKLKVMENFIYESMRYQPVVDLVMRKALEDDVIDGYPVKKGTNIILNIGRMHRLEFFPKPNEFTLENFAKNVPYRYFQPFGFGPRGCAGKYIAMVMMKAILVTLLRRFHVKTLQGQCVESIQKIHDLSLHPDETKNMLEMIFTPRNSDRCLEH

[16] = qHTS assay to identify aromatase inhibitors - cell viability counter screen (AID 743084)
[17] = qHTS assay to identify small molecule that activate the aryl hydrocarbon receptor (AhR) signaling pathway - cell viability counter screen (AID 743086);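 note: HepG2 liver cells carrying the AhR DRE luciferase reporter; nearly all actives have a fitted effect of over 45% in size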
In short: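 HepG2-AhR-luc (HG2L7.5c1) cells, 4000/well, treated 24 h at 37 C with compound; viability measured as CellTiter-Fluor fluorescence after 30 min in the same wells as the luciferase read.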

[18] = molecular target: Peroxisome proliferator-activated receptor gamma (Homo sapiens) (UniProt P37231); experiment: qHTS assay to identify small molecule agonists of the peroxisome proliferator-activated receptor gamma (PPARg) signaling pathway (AID 743094; active = well fitted activation curve with a large enough effect in the signal ratio in the repeat runs, not every such curve was filed as active; inconclusive = weak or mixed curves, or effect the other way; inactive = no such curve, though single readings can be large or run the other way; the % refers to the signal ratio)
In short: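 Agonism was assessed in a beta-lactamase reporter system, HEK293H cells with a stably integrated UAS-bla construct under PPARg control; the 17 h treatment at 37C preceded a 1 h room-temperature FRET substrate read.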

[19] = test system: thyroid hormone receptor (rat, GH3 cells); experiment: qHTS assay to identify small molecule agonists of the thyroid receptor (TR) signaling pathway (AID 743066; calls by dose curve)
[20] = molecular target: Estrogen receptor (Homo sapiens) (UniProt P03372); experiment: qHTS assay to identify small molecule antagonists of the estrogen receptor alpha (ER-alpha) signaling pathway (AID 743069; active = well fitted curve in the direction sought with a large enough effect in the signal ratio in the repeat runs, not every such curve was filed as active; inconclusive = weak or mixed curves, or effect the other way; inactive = no such curve, though single readings can be large or run the other way; the % refers to the signal ratio; note: potency is the fitted concentration of half-maximal effect)
In short: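 Beta-lactamase FRET fluorescence is read after 2 hr at room temperature with LiveBLAzer B/G substrate. Before that, ER-alpha-bla HEK293 cells sit 4 hr after plating, then receive compound plus 17beta-estradiol and incubate 18 hr at 37C.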
% is set by controls: 0 for no effect and ±100 for the full control effect.

CC[C@]1(O)CC[C@H]2[C@@H]3CCC4=CCCC[C@@H]4[C@H]3CC[C@@]21C
active: Potency [2] 8.41 µM | Potency [4] 0.0005 µM [inconclusive] | activation [5] 5.41%
inactive: Potency [1] | Potency [3] | Potency [6] | Potency [7] | Potency [8] | Potency [9] | Potency [10] | Potency [11] | Potency [12] | Potency [13] | Potency [14]

[O-][Cl+3]([O-])([O-])O
inactive: Potency [1] | Potency [3] | Potency [7] | Potency [15] | Potency [16] | Potency [17] | Potency [18] | Potency [9] | Potency [10] | Potency [11] | Potency [12] | Potency [13] | Potency [14]

c1ccc2c(c1)cc1ccc3cccc4ccc2c1c34
inactive: Potency [2] | Potency [19] | Potency [3] | Potency [15] | Potency [10] | Potency [12] | Potency [13]

CSC(=O)c1c(C(F)F)nc(C(F)(F)F)c(C(=O)SC)c1CC(C)C
active: Potency [1] 54.2 µM | Potency [15] 68.2 µM
inactive: Potency [3] | Potency [4] | Potency [5] | Potency [6] | Potency [7] | Potency [16] | Potency [10] | Potency [11] | Potency [13] | Potency [14]

CSSC
inactive: Potency [2] | Potency [19] | Potency [3] | Potency [7] | Potency [11] | Potency [12] | Potency [13] | Potency [14]

O.O.O.O.O.O.O.O=S(=O)([O-])[O-].[Co+2]
inactive: Potency [1] | Potency [7] | Potency [15] | Potency [16] | Potency [8] | Potency [17] | Potency [12] | Potency [13]

O=C(Cl)c1ccccc1F
inactive: Potency [2] | Potency [19] | Potency [20] | Potency [3] | Potency [4] | Potency [5] | Potency [6] | Potency [7] | Potency [15] | Potency [16] | Potency [17] | Potency [18] | Potency [9] | Potency [10] | Potency [11] | Potency [12] | Potency [13] | Potency [14]

c1ccc(Nc2ccc(Nc3ccccc3)cc2)cc1
active: Potency [2] 9.65 µM | Potency [20] 1.73 µM [inconclusive] | Potency [5] 6.09 µM | Potency [12] 60.9 µM | Potency [13] 24.4 µM
inactive: Potency [19] | Potency [3] | Potency [7] | Potency [15] | Potency [17] | Potency [10]

CCCCCCC[CH2][Sn]([Cl])([Cl])[CH2]CCCCCCC
inactive: Potency [19] | Potency [7] | Potency [16] | Potency [17]
active: Potency [2] 54.4 µM | Potency [3] 24.5 µM | Potency [8] 21.7 µM | Potency [11] 0.863 µM | Potency [12] 54.4 µM | Potency [13] 30.9 µM

ClC(Cl)C(Cl)(Cl)Cl
inactive: Potency [2] | Potency [19] | Potency [20] | Potency [3] | Potency [4] | Potency [5] | Potency [6] | Potency [7] | Potency [15] | Potency [16] | Potency [8] | Potency [17] | Potency [9] | Potency [10] | Potency [11] | Potency [12] | Potency [13] | Potency [14]

O.O.O.O.O.O.O=S(=O)([O-])[O-].[Ni+2]
inactive: Potency [1] | Potency [3] | Potency [7] | Potency [15] | Potency [16] | Potency [8] | Potency [17] | Potency [10] | Potency [12] | Potency [13]

N#Cc1c2ccccc2cc2ccccc12
inactive: Potency [2] | Potency [19] | Potency [3] | Potency [15] | Potency [8] | Potency [10] | Potency [12] | Potency [13]

COP(=S)(NC(C)C)Oc1ccc(C)cc1[N+](=O)[O-] (centres undefined)
active: Potency [4] 5.49 µM [inconclusive] | Potency [5] 1.93 µM | Potency [6] 38.6 µM
inactive: Potency [2] | Potency [19] | Potency [3] | Potency [7] | Potency [16] | Potency [17] | Potency [10] | Potency [11] | Potency [12] | Potency [13] | Potency [14]

CC(C)=CCN1CC[C@@]2(C)c3cc(O)ccc3C[C@@H]1[C@@H]2C
inactive: Potency [19] | Potency [20] | Potency [4] | Potency [5] | Potency [7] | Potency [15] | Potency [16] | Potency [17] | Potency [18] | Potency [9] | Potency [10] | Potency [11] | Potency [12] | Potency [13] | Potency [14]
active: Potency [2] 21.4 µM

COC(=O)C(C)N(C(=O)c1ccco1)c1c(C)cccc1C (centres undefined)
inactive: Potency [2] | Potency [19] | Potency [20] | Potency [3] | Potency [4] | Potency [5] | Potency [7] | Potency [15] | Potency [16] | Potency [17] | Potency [9] | Potency [10] | Potency [11] | Potency [12] | Potency [13] | Potency [14]

O=S(=O)(NS(=O)(=O)C(F)(F)F)C(F)(F)F
inactive: Potency [1] | Potency [3] | Potency [7] | Potency [16] | Potency [10] | Potency [12] | Potency [13]

COP(=O)(OC)O/C(=C\Cl)c1cc(Cl)c(Cl)cc1Cl
active: Potency [2] 27.3 µM | Potency [20] 24.5 µM [inconclusive] | Potency [6] 68.6 µM | Potency [15] 30.6 µM | Potency [9] 4.9 µM
inactive: Potency [19] | Potency [7] | Potency [13] | Potency [14]
